Reference: PubChem BioAssay AID588850 (Sanford-Burnham Center for Chemical Genomics, 2011)
The campaign covered roughly 360,000 compounds. About 3,100 (0.86%) were called active. The entries come from a sample that favours actives as a whole. Values without a mark were called inactive.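 The calls were made as follows: active = at least 50% inhibition at 5 µM, scaled per plate between neutral and stimulator controls; inactive = the rest.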

Assay: NF-kB reporter blockers in CF airway cells – cell-based, GFP fluorescence, uHTS, primary screen (AID 588850);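 also: PAF is a Pseudomonas aeruginosa culture filtrate used as stimulus; plate controls were PAF-stimulated DMSO wells for no effect and unstimulated DMSO wells for full effect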
Conditions: KKLEB NF-kB-GFP reporter, PAF-induced, GFP fluorescence overnight; at 5 µM; hits give high values

Compound | inhibition
Cc1cc(OCCCC(=O)Nc2cc(S(=O)(=O)N3CCOCC3)ccc2N2CCOCC2)ccc1Cl | 7.1%
Cc1c(C)c2ccc(OCC(=O)N3CCN(c4cccc(Cl)c4)CC3)cc2oc1=O | 63.5% (active)
Cc1ccc(S(=O)(=O)Nc2ccc(F)c(S(=O)(=O)N3CCOCC3)c2)cc1 | -4.8%
NS(=O)(=O)c1cc2c(cc1Cl)NC(C(Cl)Cl)NS2(=O)=O (configuration not stated) | 22%
OC[C@@H]1CN(Cc2ccc(Cl)cc2)C[C@H](n2cnc3c(NCc4ccncc4)ncnc32)O1 | -7.1%
Nc1nnc(C2CCCC2)s1 | 0%
CC(C)Cc1oc(C(=O)O)cc1CN | 0.9%
CCc1cc(-c2nnn(CCC3COCCO3)c2CC)ccc1-c1cn(Cc2ccc3ccccc3c2)nn1 (configuration not stated) | 19.3%
CC(=O)O[C@]1(C(C)=O)CC[C@H]2[C@@H]3C=C(C)C4=CC(=O)CC[C@]4(C)[C@H]3CC[C@@]21C | 39.9%
COc1ccccc1N1CCN(C(=O)c2cc(=O)c3cc(C)cc(C)c3o2)CC1 | 51% (active)
COc1cccc(NCCC(=O)c2cccc([N+](=O)[O-])c2)c1 | -10.5%
CN(C)S(=O)(=O)N1CCN(c2ccc([N+](=O)[O-])cc2)CC1 | 8.2%
CN(C)CCN1CCN(c2cc(-c3cccc(Cl)c3)nc3ccnn23)CC1 | 7.8%
Cc1ccc(/C=N/NC(=O)CSc2nc3ccccc3o2)cc1 | -2.1%
CC1(C(=O)O)CCN1C(=O)/C=C/c1ccccc1 (configuration not stated) | 11.9%
C=CCNC(=S)NNc1ncnc2sc3c(c12)CC(C)(C)OC3 | -2%
COc1cccc(C(=O)Nc2nnc(S(=O)(=O)N3CCOCC3)s2)c1 | -7.5%
C=CCc1cc(S(=O)(=O)c2ccc(O)c(CC=C)c2)ccc1O | 60.6% (active)
O=C(CCS(=O)(=O)c1ccccc1)Nc1nc2c(s1)CCCC2 | -2.5%

Compound | inhibition
COc1ccc(CN2CC[C@H]3C=CC[C@@H](C(=O)N4CCOCC4)[C@H]3C2=O)cc1OC | -24.1%
CCOc1ccc2[nH]c(=O)c(CN(CCCO)S(=O)(=O)c3ccc(F)cc3)cc2c1 | 2.3%
c1ccc(-n2cccc2)c(N2CCCCC2)c1 | 5.6%
O=C(c1cc(COc2c(F)cccc2F)on1)N1CCSCC1 | 19%
Cc1c(Nc2nc3ccccc3nc2NS(=O)(=O)c2cccs2)c(=O)n(-c2ccccc2)n1C | 9.5%
CCCCCCCCc1c(O)nc(-n2[nH]c(C)c(CCO)c2=O)[nH]c1=O | 12.1%
O=[N+]([O-])c1cc(S(=O)(=O)Nc2cccc(Cl)c2)ccc1N=Nc1c(O)[nH]c2ccccc12 | 80% (active)
COCCCN(C(=S)Nc1c(C)cc(C)cc1C)C(C)c1ccncc1 (configuration not stated) | -10.4%
Cc1[nH]c2ccccc2c1SCC(=O)Nc1nccs1 | 1%
Cc1cc(=O)oc2c3c(cc(OCC(=O)NCC(O)c4ccccc4)c12)OC(C)(C)CC3 (configuration not stated) | -24.9%
CCOC(=O)CSc1ccccn1 | -2.8%
O=C(COC(=O)c1cccnc1Cl)Nc1ccc(S(=O)(=O)N2CCOCC2)cc1 | 5.3%
Cc1ccccc1-c1ccc2c(c1)O[C@@H](CN(C)Cc1ccc(C(=O)O)cc1)[C@@H](C)CN([C@H](C)CO)S2(=O)=O | 44.9%
O=C(/C=C/c1ccc(Cl)c([N+](=O)[O-])c1)c1ccc(O)cc1 | 66.4% (active)
CCOC(=O)C1(CCOC)CCN(Cc2cc3ccccc3s2)CC1 | 11.7%
O=C1C(Cl)=C(Oc2ccccc2)C(=O)c2ccccc21 | 59.1% (active)
OCCNc1nc(Nc2ccc(Cl)c(Cl)c2)nc2ccccc12 | 87.5% (active)
CC(=O)OC(C)C[N+](C)(C)C (configuration not stated) | 80.7% (active)
CCC1=C(OC(=O)N(CC)CC)N2C(=O)OC(=NCC3CC3)[C@]2(C)[C@H]2C1=CC[C@H]1C(=O)N(CC(=O)OC)C(=O)[C@H]12 | 7.9%

Compound | inhibition
O=C(COc1ccc([N+](=O)[O-])cc1)Nc1cccc(C(=O)Nc2ccccc2C(=O)O)c1 | -36%
Cc1ccc(-c2csc(NC(=O)C3=COCCO3)n2)cc1C | -43.3%
Cc1ccc(CS(=O)(=O)c2ncc(Cl)c(C(=O)Nc3nnc(C)s3)n2)cc1 | 92.5% (active)
O=S1(=O)CC(N2CCC(Cc3ccccc3)CC2)CN1Cc1ccccc1 (configuration not stated) | -8.1%
Cc1cc(C(=O)CCC(=O)NNC(=O)c2ccccc2O)c(C)s1 | -22%
CCC12CN3CC(CC)(CN(C1)C31C(=O)N(C)c3ccc(C)cc31)C2=O (configuration not stated) | 8.9%
CC(C)CC1C(=O)N(Cc2cn(CC3CCCCC3)nn2)CCS(=O)(=O)N1Cc1ccc(-c2ccc(Cl)cc2)cc1 (configuration not stated) | 55.8% (active)
O=Nc1c(O)cc(O)c2ccccc12 | -12.5%
CCCCc1nc(NCCN)c(C#N)c2c1CSC(C)(C)C2 | 2.5%
CCOC(=O)c1sc2nc(C)nc(SCC(N)=O)c2c1C | 11.9%
O=C(O)CSCC(=O)Nc1ccc(C(F)(F)F)cc1 | -2.9%
NC(=O)C[n+]1cccc(C(N)=O)c1 | 0.4%
O=C(O)c1ccc2c(=O)n3c(nc2c1)/C(=C/c1ccc(Cl)c([N+](=O)[O-])c1)CC3 | -4%
O=[N+]([O-])c1cc(Br)c(O)c(/C=N/Nc2nc3ccccc3s2)c1 | 63.5% (active)
O=C(Nc1ccn(Cc2ccccc2)n1)c1n[nH]c([N+](=O)[O-])c1Cl | -15.6%
O=C(NCc1nnc(SCC(=O)N2CCC(Cc3ccccc3)CC2)o1)c1ccco1 | 13.2%
O=C(NCCCN1CCN(c2ccccc2F)CC1)C1CCC(=O)N1C1CCCCC1 (configuration not stated) | -1.2%
O=C(Nc1nnc(S(=O)(=O)N2CCCCCC2)s1)c1cccc(Br)c1 | 57% (active)
CC1(C(=O)Nc2cccc3c2CCCC3)CCN1C(=O)CCc1ccc(Cl)cc1Cl (configuration not stated) | -16%
